Holding throughout (type): functional
Assay [1] has as its system Plasmodium falciparum. The assay can be described thus: GSK_TCMDC: Inhibition of Plasmodium falciparum 3D7 in whole red blood cells, using parasite LDH activity as an index of growth. Test compounds present at 2uM.
Assay [2] has as its system Plasmodium falciparum. The assay can be described thus: GSK_TCMDC: Inhibition of Plasmodium falciparum Dd2 in whole red blood cells, using parasite LDH activity as an index of growth. Test compounds present at 2uM.
For another assay, the system named is HepG2. The assay can be described thus: GSK_TCMDC: Percent inhibition of human HepG2 cell line. Test compounds present at 10uM.

Turning to `CCc1ccc(C2=Nn3c(nnc3-c3cccs3)SC2)cc1`, the results for the Inhibition in the assay on Plasmodium falciparum [1], in the assay with Plasmodium falciparum [2] and in the assay with HepG2 were 93%, 20% and 9%, respectively.
For `C[C@H](Cc1ccc(OCCNC[C@H](O)c2cccc(Cl)c2)cc1)NC[C@H](O)c1ccc(Cl)c(Cl)c1.O` the same measures were 83%, 64% and 69%.
For `COc1ccccc1C1CCN(C2CCC(NC(=O)/C=C/c3ccc(OC(F)(F)F)cc3)CC2)CC1` (stereo unspecified) the same measures were 82%, 11% and 65%.
As to `CN(C)CCCc1cc2c(cc1Cl)CCN2C(=O)Nc1ccc(-c2ccncc2)c2ccccc12`, the Inhibition (commonly the relative decrease from the control value, in per cent) with Plasmodium falciparum [1] is given as 94%; in the assay with Plasmodium falciparum [2], 0%; in the assay with HepG2 it was 4%.
As to `N#Cc1ccc(CN2CCC(Oc3ccc(NC(=O)c4cccs4)cc3)CC2)cc1.O=C(O)C(F)(F)F`, the Inhibition with Plasmodium falciparum [1] amounted to 83%; with Plasmodium falciparum [2] it was 82%; in the assay with HepG2 it was 10%.
For `Cc1cccc(NC(=O)N(Cc2cc3cc(C)cc(C)c3[nH]c2=O)C2CC2)c1` the same measures were 97%, 94% and 3%.
For `CC(=O)N[C@H](C(=O)Nc1ccc(-c2cccc(-c3nc4cccc(C)c4[nH]3)c2)cc1)C(C)C` the same measures were 89%, 10% and 9%.
For `COCCN1CCC(N(CC2(O)CCN(c3ccc(C(F)(F)F)cc3)CC2)C(=O)Cn2c(SCc3cccc(F)c3F)cc(=O)c3ccccc32)CC1` the same measures were 94%, 75% and 29%.
For the compound `COc1ccc(-c2nnc(Sc3ccc(C#N)c([N+](=O)[O-])c3)n2CCC(C)C)cc1`, the Inhibition in the assay on Plasmodium falciparum [1] was 89%; with Plasmodium falciparum [2], 53%; in the assay on HepG2, 15%.
For `c1ccc(C2CCC(N3CCC(N4CCN(c5ccccc5)CC4)CC3)CC2)cc1` (stereo unspecified), the Inhibition in the assay with Plasmodium falciparum [1] stood at 97%; in the assay on Plasmodium falciparum [2], 34%; with HepG2, 6%.
As to `Fc1ccc2[nH]c(-c3cccc(-c4ccc(CNCc5cnn(-c6ccccc6)n5)cc4)c3)nc2c1.O=C(O)C(F)(F)F`, the Inhibition in the assay on Plasmodium falciparum [1] is on record as 98%; in the assay with Plasmodium falciparum [2], 22%; with HepG2 it was 18%.
The matching figures for `Cc1ccc(CN2CCN(c3cc4c(cc3Cl)CCN4C(=O)Cc3ccc(Cl)c(NC(=O)Nc4cccc(C#N)c4)c3)CC2)cc1`: 92%, 29% and 3%.
For `Cc1cc(C)c(NC(=O)N2CCCN(CCCCCNC(=O)/C=C/c3ccc(Cl)c(Cl)c3)CC2)c(C)c1`, the values for the Inhibition in the assay with Plasmodium falciparum [1], with Plasmodium falciparum [2] and in the assay with HepG2 were 91%, 0% and 12%, respectively.
For `COc1ccc(NC(=O)CCNc2cc(C)nc(Nc3ccccc3)n2)cc1.O=C(O)C(F)(F)F` the same measures were 92%, 15% and 0%.
The matching figures for `O=C(Nc1ccc(OC2CCN(Cc3ccc(F)cc3)CC2)c(Cl)c1)c1ccc(F)cc1.O=C(O)C(F)(F)F`: 97%, 95% and 37%.
Take `CC1(C)N=C(N)N=C(N)N1c1cccc(Cl)c1.Cl`: the Inhibition came out at 96% with Plasmodium falciparum [1], 96% with Plasmodium falciparum [2] and 69% in the assay with HepG2.
Regarding `CN(C)c1ccc(-c2ccc(C(=O)NC3CCN(Cc4ccc(F)cc4)CC3)s2)cc1.O=C(O)C(F)(F)F`, the Inhibition is reported as 87% in the assay on Plasmodium falciparum [1], 19% in the assay with Plasmodium falciparum [2] and 34% in the assay on HepG2.
For `Clc1cccc(CNC2CCN(CC3CCCCC3)CC2)c1.O=C(O)C(F)(F)F` the same measures were 97%, 24% and 4%.
For `CCCCCN1CCC(NS(=O)(=O)c2cccc(C(=O)Nc3ccc(Cl)cc3)c2)CC1.O=C(O)C(F)(F)F` the same measures were 88%, 29% and 24%.
In the case of `N#Cc1ccc(-c2ccc(C(=O)NCCCCN3CCC(c4nc5ccccc5[nH]4)CC3)cc2)cc1`, the Inhibition is reported as 92% with Plasmodium falciparum [1], 13% in the assay on Plasmodium falciparum [2] and 43% in the assay on HepG2.
As for `COc1cc(NC(=O)c2cccc([N+](=O)[O-])c2)cc(S(=O)(=O)c2ccc(Cl)cc2)c1`, the Inhibition amounted to 88% with Plasmodium falciparum [1], 23% in the assay with Plasmodium falciparum [2] and 0% in the assay on HepG2.
The matching figures for `Cc1c(C(=O)C2CC2CN2CCC(N3CCCC3)CC2)sc2ccccc12` (stereo unspecified): 94%, 9% and 16%.
The matching figures for `O=C(Nc1ccc(-c2cccc(-c3nc4cc(C(F)(F)F)ccc4[nH]3)c2)cc1)c1ccoc1`: 96%, 13% and 52%.
For `COc1ccc(CNC2Cc3ccccc3C2)cc1-c1ccc(S(=O)(=O)NCc2ccccc2)s1.O=C(O)C(F)(F)F` the same measures were 97%, 25% and 22%.
Take `Cc1ccc(NC(=O)c2ccc(CN3CCCN(CC4CCCCC4)CC3)cc2)cc1C.O=C(O)C(F)(F)F`: the Inhibition is given as 86% in the assay on Plasmodium falciparum [1], 32% in the assay on Plasmodium falciparum [2] and 38% with HepG2.
For `O=C(O)C(F)(F)F.O=S(=O)(/C=C/c1ccccc1)N(Cc1ccc(-c2ccc(CNCCOc3ccccc3)cc2)cc1)CC1CCCCN1` (stereo unspecified), the Inhibition was found to be 99% in the assay with Plasmodium falciparum [1], 95% in the assay with Plasmodium falciparum [2] and 99% in the assay on HepG2.
In the case of `CCOC(=O)c1ccc(NCc2ccccn2)cc1`, the Inhibition in the assay on Plasmodium falciparum [1] is 99%; in the assay with Plasmodium falciparum [2], 0%; with HepG2, 0%.

The record behind these values is ChEMBL document CHEMBL1157539, “Thousands of chemical starting points for antimalarial lead identification” (Nature, 2010).
